PubChem BioAssay (Tox21)
Records with an inconclusive call do not appear. Calls of active or inactive are those of the source. Calls follow the shape of the dose curve; as a rule, active = well fitted activation curve with a large enough effect in the repeat runs; inconclusive = weak or mixed curves; inactive = flat fitted curve, though single readings scatter.

Assay: A CellTox Green Cytotoxicity Assay to monitor cytotoxicity in HepG2 cells - 32 hour (AID 1224883); also: nearly all actives have a fitted effect of over 50% in size
Conditions: CellTox Green fluorescence; series mostly up to 76.8 µM; cytotoxicity increase: at the top concentration
Description: National Center for Advancing Translational Sciences [NCATS]
NIH Chemical Genomics Center [NCGC]
U.S. Environmental Protection Agency [EPA]
National Institutes of Environmental Health Sciences [NIEHS]
National Toxicology Program [NTP]
Cell-based models are critical for drug discovery. Determining the natural cytotoxic effects resulting from test compounds is an essential research activity. A CellTox Green Cytotoxicity Assay to monitor cytotoxicity in real time of continues cell culture during 40 hours of the compound treatment was used to screen Tox21 10K library compounds in HepG2 cells. CellTox Green Cytotoxicity Assay is a nonlytic, homogeneous, biofluorescent method to measure cytotoxicity in cell culture after experimental manipulation. The assay system uses a proprietary asymmetric cyanine dye that is excluded from viable cells but preferentially stains the dead cell's DNA. […] Viable cells produce no appreciable increases in fluorescence. Therefore, the fluorescence signal produced by the binding interaction with dead cell DNA is proportional to cytotoxicity.
The mixture of HepG2 cell suspension and reagents were dispensed at 600cells/6 ul/well in 1536-well tissue culture treated black solid bottom plates using a Multidrop dispenser. After the assay plates were incubated at a 37 C/5% CO2 incubator for 5 hours, 23 nL of compounds dissolved in DMSO, positive and negative controls was transferred to the assay plate by a pintool work station. The plates were incubated at 37 C for 40 hours. The fluorescence intensity were measured at 0h, 8h, 16h, 24h, 32h and 40h time points using ViewLux plate reader during compound treatment.
% is scaled to controls: 0 for no effect and ±100 for the full control effect; potency is read from the fitted curve at half-maximal effect.

Row | Structure (SMILES) | cytotoxicity increase | Potency
1 | CC(=O)Nc1ccc(S(=O)(=O)Cl)cc1 | -16.3% (inactive) | 
2 | O=C(NCC(O)CO)c1c(I)c(C(=O)NCC(O)CO)c(I)c(N(CCO)C(=O)CO)c1I (stereo not given) | 6.71% [at 35.3 µM] (inactive) | 
3 | CC(CO)c1ccccc1 (stereo not given) | -9.25% (inactive) | 
4 | C=C(C)C(=O)OCCN(CC)CC | 0.939% (inactive) | 
5 | O=C(OCc1ccccc1)C(=O)OCc1ccccc1 | -4.74% (inactive) | 
6 | CC(C)C(=O)OCCc1ccccc1 | 0.154% (inactive) | 
7 | COc1ccc(-c2cc(=O)c3c(O)cc(O[C@@H]4O[C@H](CO[C@@H]5O[C@@H](C)[C@H](O)[C@@H](O)[C@H]5O)[C@@H](O)[C@H](O)[C@H]4O)cc3o2)cc1O | 0.415% [at 35.3 µM] (inactive) | 
8 | Cc1cc(Cl)c(C)cc1Cl | 0.59% (inactive) | 
9 | O=C(O)CCSSCCC(=O)O | -1.3% (inactive) | 
10 | CC(C)C[C@H](NC(=O)CNC(=O)[C@H](Cc1ccc(O)cc1)NC(=O)[C@H](CO)NC(=O)[C@H](Cc1c[nH]c2ccccc12)NC(=O)[C@H](Cc1cnc[nH]1)NC(=O)[C@@H]1CCC(=O)N1)C(=O)N[C@@H](CCCN=C(N)N)C(=O)N1CCC[C@H]1C(=O)NCC(N)=O (stereo in doubt) | -8.54% [at 35.3 µM] (inactive) | 
11 | C=C(C)C(=O)OCc1ccccc1 | 2.18% (inactive) | 
12 | CCn1ccc(NS(=O)(=O)c2ccc(N)cc2)nc1=O | -8.96% [at 35.3 µM] (inactive) | 
13 | NCCS | -3.47% [at 35.3 µM] (inactive) | 
14 | CC(CN)CC(C)(C)CCN (stereo not given) | -0.295% [at 200 µM] (inactive) | 
15 | CC(C(=O)O)c1ccc2c(c1)CC(=O)c1ccccc1S2 (stereo not given) | -5.07% [at 35.3 µM] (inactive) | 
16 | NCCN1CCOCC1 | 0.616% (inactive) | 
17 | Brc1ccc(-c2ccccc2)cc1 | 2.26% (inactive) | 
18 | CC(C)(C)c1nnc(NS(=O)(=O)c2ccc(N)cc2)s1 | -8.33% [at 35.3 µM] (inactive) | 
19 | CCOC(=O)[C@H](CCc1ccccc1)N[C@@H](C)C(=O)N1C(=O)N(C)C[C@H]1C(=O)O | 2.27% [at 35.3 µM] (inactive) | 
20 | COc1nccnc1NS(=O)(=O)c1ccc(N)cc1 | -0.403% [at 35.3 µM] (inactive) | 

Row | Structure (SMILES) | cytotoxicity increase | Potency
21 | CCOCCOC(=O)/C=C/c1ccc(OC)cc1 | -15.4% [at 35.3 µM] (inactive) | 
22 | NS(=O)(=O)c1cc2c(cc1Cl)CN(C1CCCCC1)C2=O | 3.54% [at 35.3 µM] (inactive) | 
23 | Cc1ccccc1C(=O)Nc1ccc(C(=O)N2CCCC(N(C)C)c3ccccc32)cc1 (stereo not given) |  | 7.56 µM (active)
24 | COc1cc(NS(=O)(=O)c2ccc(N)cc2)nc(OC)n1 | 1.08% [at 35.3 µM] (inactive) | 
25 | CN(C)CCOCCO | -6.16% (inactive) | 
26 | CC(=O)NCCCCCC(=O)O | -3.95% [at 35.3 µM] (inactive) | 
27 | COc1ccc(Br)c(C)c1 | 15.1% (inactive) | 
28 | COCCOC(=O)C1=C(C)NC(C)=C(C(=O)OC(C)C)C1c1cccc([N+](=O)[O-])c1 (stereo not given) | 0.0334% [at 35.3 µM] (inactive) | 
29 | CC(C)NCC(O)COc1cccc2[nH]ccc12 (stereo not given) | -3.53% [at 35.3 µM] (inactive) | 
30 | CC1=C(C(=O)O)N2C(=O)[C@@H](NC(=O)[C@H](N)c3ccc(O)cc3)[C@H]2SC1 | -19.4% [at 35.3 µM] (inactive) | 
31 | N[C@@H](CCC(=O)Nc1ccc([N+](=O)[O-])cc1)C(=O)O | 6.68% (inactive) | 
32 | COc1ccc2nc(SCc3ncc(C)c(OC)c3C)[nH]c2c1 | 1.43% [at 35.3 µM] (inactive) | 
33 | CCCCCCCCCCl | 1.47% (inactive) | 
34 | CCCOC(=O)C(C)O (stereo not given) | 1.76% (inactive) | 
35 | COP(=O)(OC)OC(c1ccc(Cl)cc1)P(=O)(OC)OC (stereo not given) | -11.9% [at 35.3 µM] (inactive) | 
36 | O=C(NCCN1CCOCC1)c1ccc(Cl)cc1 | -6.43% [at 35.3 µM] (inactive) | 
37 | CCCC/C=C\CCCCCCCCCC=O | 2.68% (inactive) | 
38 | COC(=O)CCc1ccc(OCC(O)CNC(C)C)cc1 (stereo not given) | 4.58% [at 35.3 µM] (inactive) | 
39 | O=C1c2ccccc2C(=O)N1CCl | 0.587% (inactive) | 
40 | Cc1cc(C(C)(C)C)c(O)c(C)c1CC1=NCCN1 | -8.56% [at 35.3 µM] (inactive) | 
